Compounds without any hit were thinned out: in the full panel of roughly 83,000, 20% have a hit.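 Note: values are percent growth. 100 is the growth of untreated cells, values between 100 and 0 indicate rising inhibition; between -100 and 0 indicates cell death.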 The source made the active and inactive calls. How the source made its calls: active means growth percent below 10; inactive means the rest.
How the values were obtained:
Assay in all cases: NCI-60 one-dose screen, 48 h (100 = growth as untreated, 0 = no growth, -100 = all killed)
Conditions in all cases: 10 µM unless noted
[1] = tested on: T-47D breast
[2] = tested on: BT-549 breast
[3] = tested on: MDA-MB-435 melanoma
[4] = tested on: SW-620 colon
[5] = tested on: MCF7 breast
[6] = tested on: HCT-116 colon
[7] = tested on: HCC-2998 colon
[8] = tested on: KM12 colon

Measured: growth

C=C1C(=O)O[C@H]2[C@H]1CC/C(CNC(=O)Cc1c[nH]c3ccccc13)=C\CC[C@@]1(C)O[C@@H]21
inactive: [2] 13.6% | [5] 17.8% | [7] 60.4% | [8] 47.5%
active: [1] -9.45% | [3] 7.96% | [4] -20.4% | [6] -11.9%

COc1ccc(-c2cc(-c3cn(-c4cccc(Cl)c4)nc3-c3ccc(OC)cc3)on2)cc1
inactive: [1] 95% | [2] 121% | [3] 110% | [4] 106% | [5] 86.6% | [7] 101% | [8] 92.5%

O=C(/C=C/C12c3ccccc3C(c3ccccc31)C1C(=O)NC(=O)C12)c1ccc(Cl)cc1Cl (centres undefined)
active: [1] 9.41% | [3] -0.0298% | [4] 5.09% | [5] 6.75%
inactive: [2] 14.6% | [7] 68.2% | [8] 17.4%

Cc1ccc(NC(=O)c2cc3ccccc3cc2O)c(C)c1
inactive: [1] 97.2% | [2] 75.9% | [3] 72.5% | [4] 78.1% | [5] 92.7% | [7] 96.7% | [8] 83.1%

c1cc(OCCN2CCCCC2)ccc1CNc1ccc2nc(CCC3CCCCC3)[nH]c2c1
active: [1] -29.6% | [3] -54.2% | [4] 2.97% | [5] -3.08% | [7] -13.5%
inactive: [2] 73.6% | [6] 12.9% | [8] 43%

CCCCNC(=O)c1ccc2c(c1)nc(-c1ccccc1)n2C1CCCCC1
inactive: [1] 88.1% | [2] 99.7% | [3] 99.9% | [4] 107% | [5] 82.1% | [7] 102% | [8] 88.4%

COc1cc2c(c(OC)c1OC)C(=O)CC(c1cccc(C(=O)Nc3ccccc3Br)c1)O2 (centres undefined)
inactive: [1] 55.4% | [2] 78.8% | [3] 83.9% | [4] 99.3% | [5] 68.9% | [7] 95% | [8] 93.5%

O=C(Nc1cccnc1Nc1ccc(Cl)cc1)c1cn(Cc2cccc(Oc3ccccc3)c2)nn1
active: [3] -30.2%
inactive: [1] 48.1% | [2] 52.2% | [4] 36.5% | [5] 19.6% | [7] 63.9% | [8] 31.8%

COC12C=C/C(=C(/C(=O)OCc3cncnc3)C(=O)CCCCCCCCC3(OC)C=C/C(=C(/C(=O)OCc4cncnc4)C(=O)CCCCCCCC1)O3)O2
inactive: [1] 10.2%
active: [2] -10.2% | [3] -49.8% | [4] 4.94% | [5] 3.84% | [7] -77.5% | [8] -89.2%

CC(O)Cc1c[nH]c(=O)[nH]c1=O (centres undefined)
inactive: [2] 105% | [3] 103% | [4] 94.9% | [5] 88.9% | [7] 119% | [8] 95.6%
active: [1] -19.1%

CCCCCCCCn1ccc2cc(NC(=O)CN3CCN(c4cc(C)nc(Cl)n4)CC3)ccc21
inactive: [1] 67.8% | [2] 75% | [3] 84.1% | [4] 95.3% | [5] 75.4% | [6] 79.2% | [7] 106% | [8] 91.9%

COc1ccc(/C=C2\CN(C(=O)C(Cl)Cl)C/C(=C\c3ccc(OC)c(OC)c3)C2=O)cc1OC
active: [1] 0.33% | [2] -41% | [3] -34.3% | [4] -41.4% | [5] 0.517% | [6] -83.6% | [7] -95.5% | [8] -49.7%

Nc1nc(N)c2c(n1)NC(c1cccc(Nc3ccnc4cc(C(F)(F)F)ccc34)c1)CC(c1ccc3c(c1)OCO3)=N2 (centres undefined)
inactive: [1] 90.6% | [2] 112% | [4] 54.6% | [5] 33.3% | [7] 75.7% | [8] 38.6%
active: [3] 9.59%

O=C(Nc1ccc(Oc2cccc(Cl)c2)c(Cl)c1)c1cccnn1
inactive: [1] 72.4% | [2] 98.5% | [3] 77.6% | [4] 105% | [5] 91.7% | [6] 66.7% | [7] 95.2% | [8] 85.3%

Nc1c(C(=O)Nc2cccc3ncccc23)sc2nc3c(cc12)CN(Cc1ccccc1)CC3
inactive: [1] 41.3% | [2] 71.5% | [3] 22.1% | [4] 83.7% | [5] 53.1% | [6] 74.2% | [7] 93.5% | [8] 86.7%

C/C=C1/CN(CCCCC)CC[C@H]1C(=O)c1cc2ccccc2[nH]1
inactive: [1] 82.6% | [2] 97.4% | [3] 97.8% | [4] 87% | [5] 89.3% | [6] 66.5% | [7] 101% | [8] 109%

Cc1ncc(C(=O)Nc2ccc(CN3CCN(C)CC3)c(C(F)(F)F)c2)cc1C#Cc1cnc(N)c2ccc(C#N)cc12
inactive: [1] 19% | [2] 43.5% | [5] 11.5% | [7] 34.1%
active: [3] -28.4% | [4] 6.41% | [6] -19.9% | [8] 3.87%

CCCC(O)Cn1ncc(C(=O)OCC)c1NC(=O)NCc1cccc(C(F)(F)F)c1 (centres undefined)
inactive: [1] 73.2% | [2] 77.8% | [3] 103% | [4] 106% | [5] 97.6% | [7] 85.3% | [8] 103%

CCOC(=O)C/C(=N\Nc1cc(=O)[nH]c2ccc(C)cc12)C(=O)OCC
inactive: [1] 107% | [2] 108% | [3] 98.6% | [4] 94.8% | [5] 94.8% | [7] 102% | [8] 100%

Cc1c2ccccc2nc2cc3c(cc12)[C@H]1CC[C@]2(C)C(=O)CC[C@H]2[C@@H]1CC3
inactive: [1] 103% | [2] 96% | [3] 95.6% | [4] 99.8% | [5] 115% | [6] 90.2% | [7] 109% | [8] 95.4%

Clc1ccc2nn3c4ccccc4c(OCCN4CCOCC4)nc3c2c1
inactive: [1] 87.7% | [2] 97.8% | [3] 103% | [4] 88.1% | [5] 83.4% | [6] 88.7% | [7] 107% | [8] 100%

COCCn1cc(-c2csc(-c3c[nH]c4ccc(F)cc34)n2)c2cccnc21
inactive: [4] 18.8% | [5] 11.8% | [7] 27.6%
active: [1] 2.36% | [2] 7.07% | [3] 5.02% | [8] 8.29%

C=C(c1ccc(C(=O)O)c(F)c1)c1cc2c(cc1C)C(C)(C)CCC2(C)C
inactive: [1] 78.5% | [2] 91.7% | [3] 89.3% | [4] 97.6% | [5] 62.1% | [6] 79.5% | [7] 89.9% | [8] 69.2%

O=C(Cc1ccc(/C=C/C(=O)c2ncc[nH]2)cc1)Nc1cc(F)c(F)c(F)c1
inactive: [1] 49.9% | [2] 66.7% | [3] 51.2% | [4] 13.1% | [5] 10.4% | [7] 75.2% | [8] 24.7%

Clc1ccc(Nc2nnc(CNc3ccccc3)c3ccccc23)cc1
active: [1] 2.82% | [2] 4.94% | [3] 4.17% | [5] 9.2% | [8] 8.93%
inactive: [4] 30.8% | [7] 18.3%

Cc1c2ncccc2nc2[nH]c3ccc(OCCN(C)C)cc3c12
inactive: [1] 32.3% | [2] 63.2% | [3] 36.8% | [4] 17.3% | [7] 53.3% | [8] 20.9%
active: [5] 3.49%

CCOC(=O)/C(=C(/C)NCC(C)C)c1cc(O)c(O)c2c(C)cc(=O)[nH]c12
inactive: [1] 34.7% | [2] 63% | [3] 60.9% | [4] 31.8% | [5] 29.4% | [6] 10.1% | [7] 61.9% | [8] 61.5%

CC(=O)N1N=C(c2ccc(Nc3nc(Nc4ccc(F)cc4)nc(Nc4ccc(F)cc4)n3)cc2)CC1c1ccc(N(C)C)cc1 (centres undefined)
active: [3] 6.22%
inactive: [1] 25% | [2] 63.9% | [4] 63.7% | [5] 42.2% | [7] 67.5% | [8] 39.8%

Cn1cc(-c2nonc2-c2c[nH]c3ccccc23)c2cc(Br)ccc21
active: [3] 2.49%
inactive: [1] 14.5% | [2] 47.1% | [4] 23.9% | [5] 19.6% | [7] 43.4% | [8] 17.7%

c1ccc(Nc2nc3c(s2)CCc2c[nH]cc2-3)nc1
inactive: [1] 11% | [2] 95.4% | [3] 110% | [4] 102% | [5] 65.1% | [7] 103% | [8] 92.3%

COC1C(O)CC(OC2CC(OC3CC(O[C@@H]4C(=O)c5c(cc6cc(OC7CC(OC8CC(O)C(O)C(C)O8)C(O)C(C)O7)c(C)c(O)c6c5O)CC4[C@H](OC)[C@@H](O)C(C)=O)OC(C)C3O)OC(C)C2O)OC1C (some centres undefined)
inactive: [4] 14.9% | [8] 14.7%
active: [1] 1.23% | [2] -1.59% | [3] 5.77% | [5] 4.58% | [6] 4.98% | [7] -50%

COc1ccc(C2CC(n3ccnc3)c3cc(OC)c(OC)c(OC)c32)cc1O (centres undefined)
inactive: [1] 94.3% | [2] 90.4% | [4] 62.5% | [5] 44.8% | [7] 99.2% | [8] 50.6%
active: [3] 5%

COc1ccc(C/C(C)=C(\c2ccc(Cl)cc2)c2ccc(OCCN3CCCC3)cc2)cc1
inactive: [1] 56.6% | [2] 85.5% | [3] 89.4% | [4] 75.2% | [5] 35.7% | [7] 75.6% | [8] 72.1%

— PubChem BioAssay (NCI)
